Results from paper PMC7862700, “An all-to-all approach to the identification of sequence-specific readers for epigenetic DNA modifications on cytosine”.

Each sequence was assayed against ETV1 (Homo sapiens, UniProt P50549 1-477) (assay: DAPPL (digital affinity profiling via proximity ligation, sequencing); 10 mM Tris-HCl pH 7.5, 50 mM NaCl, 1 mM DTT, 4% glycerol, room temperature, 30 min; GST-TFs on glutathione beads, 16-mer random dsDNA library, 0.1% formaldehyde crosslink after washing; high values mean tight binding). Conditions: protein: recombinant; tags: N-terminal GST; dsDNA, one strand shown.
Sequence of ETV1 (P50549 whole entry, the tested form may be a part): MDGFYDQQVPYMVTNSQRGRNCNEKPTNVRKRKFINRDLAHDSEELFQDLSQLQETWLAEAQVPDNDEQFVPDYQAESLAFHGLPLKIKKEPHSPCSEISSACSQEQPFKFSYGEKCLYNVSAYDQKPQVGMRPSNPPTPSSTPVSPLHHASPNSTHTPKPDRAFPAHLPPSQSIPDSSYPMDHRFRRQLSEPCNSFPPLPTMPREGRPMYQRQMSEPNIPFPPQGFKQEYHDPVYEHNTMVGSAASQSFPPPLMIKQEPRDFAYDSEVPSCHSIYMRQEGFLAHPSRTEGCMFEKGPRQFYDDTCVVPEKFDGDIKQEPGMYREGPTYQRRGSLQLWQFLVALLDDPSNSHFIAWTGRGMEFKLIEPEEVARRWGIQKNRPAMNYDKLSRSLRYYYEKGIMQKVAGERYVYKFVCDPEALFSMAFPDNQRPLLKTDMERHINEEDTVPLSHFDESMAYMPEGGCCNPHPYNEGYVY
Outline: (§1)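 Human transcription factors were made in yeast as GST fusions, captured on glutathione beads and barcoded with DNA. With a tag-only sample included, the pool was incubated with 200 nmole of a random double-stranded 16-mer DNA library in Tris/NaCl/DTT/glycerol buffer at room temperature for 30 min, then crosslinked with 0.1% formaldehyde after washing, ligated by proximity, amplified and sequenced. For binding signal, each hexamer's read frequency for a factor is divided by its frequency for the tag-only sample.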

Row | Sequence | binding signal
1 | TAGACA | 1.01 fold enrichment (6-mer frequency, TF over GST control)
2 | AGGCTT | 1 fold enrichment (6-mer frequency, TF over GST control)
3 | TAGCGC | 1.07 fold enrichment (6-mer frequency, TF over GST control)
4 | ATTAGT | 1.03 fold enrichment (6-mer frequency, TF over GST control)
5 | AGGGTT | 1.01 fold enrichment (6-mer frequency, TF over GST control)
6 | TAGAAC | 1.07 fold enrichment (6-mer frequency, TF over GST control)
7 | GCGAAT | 1.04 fold enrichment (6-mer frequency, TF over GST control)
8 | TTAGGC | 1.03 fold enrichment (6-mer frequency, TF over GST control)
9 | GCGATC | 1.03 fold enrichment (6-mer frequency, TF over GST control)

Each sequence was assayed against T1, ERF (Homo sapiens, UniProt P50548 1-548) in the same assay as above. Conditions: protein: recombinant; tags: N-terminal GST; dsDNA, one strand shown.
T1 sequence: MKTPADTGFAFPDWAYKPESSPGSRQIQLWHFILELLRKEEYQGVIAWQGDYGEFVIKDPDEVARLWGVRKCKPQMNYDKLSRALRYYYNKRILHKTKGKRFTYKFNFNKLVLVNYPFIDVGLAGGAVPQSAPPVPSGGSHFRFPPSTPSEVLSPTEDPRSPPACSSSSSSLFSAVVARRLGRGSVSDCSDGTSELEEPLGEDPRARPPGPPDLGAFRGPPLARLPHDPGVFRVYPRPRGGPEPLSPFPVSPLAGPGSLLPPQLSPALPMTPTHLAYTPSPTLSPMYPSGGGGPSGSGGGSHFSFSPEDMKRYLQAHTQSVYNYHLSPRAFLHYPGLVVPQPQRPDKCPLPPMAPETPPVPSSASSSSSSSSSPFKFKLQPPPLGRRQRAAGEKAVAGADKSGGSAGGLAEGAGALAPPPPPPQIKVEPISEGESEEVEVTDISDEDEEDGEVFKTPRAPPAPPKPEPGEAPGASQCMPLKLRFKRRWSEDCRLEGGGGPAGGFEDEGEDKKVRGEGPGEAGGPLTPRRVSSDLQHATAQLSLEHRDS
Outline: as §1

Row | Sequence | binding signal
10 | AGGCTT | 1.02 fold enrichment (6-mer frequency, TF over GST control)
11 | TAGCGC | 1.03 fold enrichment (6-mer frequency, TF over GST control)
12 | CCAGCT | 1.01 fold enrichment (6-mer frequency, TF over GST control)
13 | AGAATA | 1.03 fold enrichment (6-mer frequency, TF over GST control)
14 | TCGAAA | 1.01 fold enrichment (6-mer frequency, TF over GST control)
15 | ACGAAG | 1.02 fold enrichment (6-mer frequency, TF over GST control)
16 | GATCAT | 1.09 fold enrichment (6-mer frequency, TF over GST control)
17 | TAGAAC | 1.02 fold enrichment (6-mer frequency, TF over GST control)
18 | GAATAG | 1.08 fold enrichment (6-mer frequency, TF over GST control)
19 | GCGAAT | 1.05 fold enrichment (6-mer frequency, TF over GST control)
20 | GCCTAG | 1.06 fold enrichment (6-mer frequency, TF over GST control)
21 | CGAATG | 1.02 fold enrichment (6-mer frequency, TF over GST control)
22 | TTAGGC | 1.02 fold enrichment (6-mer frequency, TF over GST control)
23 | CATTAG | 1.01 fold enrichment (6-mer frequency, TF over GST control)

The sequences below were run against T2, ETV3L (Homo sapiens, UniProt Q6ZN32 1-361) in the same assay as above. Conditions: protein: recombinant; tags: N-terminal GST; dsDNA, one strand shown.
T2 sequence: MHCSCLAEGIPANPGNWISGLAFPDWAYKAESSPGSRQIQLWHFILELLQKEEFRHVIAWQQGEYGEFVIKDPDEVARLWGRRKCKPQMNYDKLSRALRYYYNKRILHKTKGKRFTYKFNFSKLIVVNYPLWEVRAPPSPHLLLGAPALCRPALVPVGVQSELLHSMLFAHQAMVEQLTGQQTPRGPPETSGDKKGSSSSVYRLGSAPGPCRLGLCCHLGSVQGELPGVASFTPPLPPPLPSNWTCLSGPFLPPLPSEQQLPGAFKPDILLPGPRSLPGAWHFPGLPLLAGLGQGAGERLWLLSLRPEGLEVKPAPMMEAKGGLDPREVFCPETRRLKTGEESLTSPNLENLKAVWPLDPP
Outline: as §1

Row | Sequence | binding signal
24 | AGATTA | 1.02 fold enrichment (6-mer frequency, TF over GST control)
25 | TAGACA | 1.01 fold enrichment (6-mer frequency, TF over GST control)
26 | CCAGCT | 1.03 fold enrichment (6-mer frequency, TF over GST control)
27 | AGAATA | 1.04 fold enrichment (6-mer frequency, TF over GST control)
28 | ACGAAG | 1 fold enrichment (6-mer frequency, TF over GST control)
29 | ATTAGT | 1.03 fold enrichment (6-mer frequency, TF over GST control)
30 | GATCAT | 1 fold enrichment (6-mer frequency, TF over GST control)
31 | GCCTGG | 1 fold enrichment (6-mer frequency, TF over GST control)
32 | GCGAAT | 1.06 fold enrichment (6-mer frequency, TF over GST control)
33 | GCGATA | 1.03 fold enrichment (6-mer frequency, TF over GST control)
34 | TTAGGC | 1.01 fold enrichment (6-mer frequency, TF over GST control)
35 | GCGATC | 1.03 fold enrichment (6-mer frequency, TF over GST control)
